Screening results from PubChem BioAssay.
The list is not random: actives were taken first. Their share in the collection is about 9.4%.
ELG1 genotox – inducers of genotoxicity in HEK293T ELG1-luciferase cells; HEK293T ELG1-luciferase reporter, luminescence, 16 h; hit rate 1.3% among 330,000; Potency, µM (series often up to 46 µM), without a hit: at the top dose activity change, positive = activation, actives largely listed as activators; also: % of control where 0% means no effect; nearly all actives have a fitted effect of over 60% in size
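Luminescence read-out: rising ELG1-luciferase signal, reflecting elevated ELG1 protein under genetic stress, flags genotoxic compounds. Cells were treated for 16 hr at 37 °C before ONE-Glo detection.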
ELG1 repair inh – blocks ELG1-dependent DNA repair in HEK293T cells. Potency, µM (top dose mostly 46.1 µM), inactives show top-dose activity change, negative = inhibition, most hits filed as inhibitors. HEK293T ELG1-luciferase reporter, luminescence, 16 h; DNA damage induced by 5-fluorouridine. hit rate 2.3% among 330,000; also: % is scaled to controls: 0 for no effect and ±100 for the full control effect; nearly all actives have a fitted effect of over 55% in size
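Step one: seed 2,000 cells per well. Step two: pin-transfer compound or DMSO alongside 5-fluorouridine. Step three: incubate 16 hr, 37 °C, 5% CO2. Step four: add ONE-Glo, wait 30 min, read luminescence.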
NPC1 promoter act – activates the NPC1 promoter. Huh7 NPC1 promoter luciferase reporter, 24 h. Potency, µM (highest dose often 9.22 µM), for inactives: top-dose activation, hits mostly activators. hit rate 2.4% among 320,000. AID 485313; also: % of control where 0% means no effect; nearly all actives have a fitted effect of over 60% in size
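Luminescence from an NPC1 promoter-driven luciferase reporter in stably transfected Huh7 cells was measured after 24 h compound treatment at 37 °C, followed by 10 min ambient incubation with luciferase detection reagent.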
FLuc modulator – inhibits or activates purified firefly luciferase, miR-21 counter-screen; P08659; purified FLuc, Km substrates, luminescence inhibition; Potency, µM (highest dose often 57.5 µM), for the others: top-dose activity change, negative = inhibition, usual class: inhibitors; hit rate 6.9% among 360,000;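 also: plate controls were vehicle for no effect and reference inhibitor for full effect; nearly all actives have a fitted effect of over 55% in size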
Target sequence (P08659 whole entry, looked up): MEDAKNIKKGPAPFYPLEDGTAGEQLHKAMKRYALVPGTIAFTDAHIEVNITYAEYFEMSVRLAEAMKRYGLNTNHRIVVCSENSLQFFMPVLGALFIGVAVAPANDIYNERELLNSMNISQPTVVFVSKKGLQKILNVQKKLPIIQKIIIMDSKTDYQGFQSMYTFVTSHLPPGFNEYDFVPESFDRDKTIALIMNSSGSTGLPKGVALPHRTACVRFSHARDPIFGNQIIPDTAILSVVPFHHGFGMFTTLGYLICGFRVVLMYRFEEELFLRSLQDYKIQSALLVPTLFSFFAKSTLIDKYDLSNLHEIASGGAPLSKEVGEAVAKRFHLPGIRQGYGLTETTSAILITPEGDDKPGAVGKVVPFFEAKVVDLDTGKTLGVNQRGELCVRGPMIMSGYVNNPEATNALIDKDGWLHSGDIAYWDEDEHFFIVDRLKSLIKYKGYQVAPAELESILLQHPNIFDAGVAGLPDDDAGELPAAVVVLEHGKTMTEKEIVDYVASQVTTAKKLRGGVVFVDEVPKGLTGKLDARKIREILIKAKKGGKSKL
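Purified P. pyralis luciferase, 10 nM final, with Km-level 10 uM D-luciferin and 10 uM ATP in 50 mM Tris acetate pH 7.5, 10 mM Mg acetate, 0.01% Tween-20, 0.05% BSA; 6-point qHTS titration about 60 µM downward; luminescence read.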
SMN2 splice enh – SMN2 splice variant enhancement; HEK293 SMN2-luciferase splicing reporter, luminescence, 30-36 h; AID 1458; hit rate 2.8% among 210,000; Potency, µM (top dose mostly 46.1 µM), for inactives: at the top dose activity change, positive = activation, most hits filed as activators; also: % of control where 0% means no effect; nearly all actives have a fitted effect of over 55% in size
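HEK293 cells carry an SMN2 […]–luciferase reporter in which exon 7 inclusion puts luciferase in frame. Cells were plated 10-12 h before compound addition, then incubated 30-36 h at 37C. ONE-Glo luminescence was read; sodium butyrate at 4.5 mM final served as control.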
Rab9 promoter act – activates the Rab9 promoter | Huh7 Rab9 promoter-luciferase reporter, luminescence, 24 h | Potency, µM (series often up to 9.22 µM), for the others: at the top dose activation, negative = inhibition, usual class: activators | hit rate 2.8% among 320,000; also: % of control where 0% means no effect; nearly all actives have a fitted effect of over 60% in size
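Luciferase signal after 10 min detection reagent at ambient indicates Rab9 promoter upregulation; stably transfected Huh7 cells were treated 24 h with compound in DMSO at 37 °C, 5% CO2.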
An asterisk follows results filed as active; u = inconclusive; x = no result shown; [ ] = another dose, or the depositor's remark. Calls follow the shape of the dose curve; as a rule, active = well fitted curve in the direction sought with a large enough effect; inconclusive = small, poorly fitted or top-dose-only effect, or another doubt; inactive = no such curve, though single readings can be large; an effect the other way counts as inactive or inconclusive. Potency is read from the fitted curve at half-maximal effect.

SMILES | ELG1 genotox | ELG1 repair inh | NPC1 promoter act | FLuc modulator | SMN2 splice enh | Rab9 promoter act
Cc1ccccc1-c1ccc(C=Nc2c(C)n(C)n(-c3ccccc3)c2=O)o1 | 3% | -4% | 2% | 4.8µM* | -34% | 2%
CCOC(=O)N1CCN(C(=O)COc2cccc3c2CCN(Cc2cccc(C)c2)C3=O)CC1 | -12% | 21µM* | -6% | -4% | -40% | -7%
COCCN1C(=O)c2[nH]nc(-c3ccccc3O)c2C1c1ccc(Cl)c(Cl)c1 (stereo unspecified) | x | x | x | -2% | -43% | x
O=c1sc2ccccc2n1CCOc1ccccc1 | 21µM* | u | u | 13µM* | u | u
CC(=O)Nc1cccc(C(=O)OCC(=O)c2ccccc2Cl)c1 | u | u | 3.5µM* | u | 22% | 0.79µM*
O=[N+]([O-])c1ccc(/C=N/Nc2ncc(-c3ccccc3)cn2)cc1 | 6% | -2% | -3% | -2% | 0% | -3%
CCOC(=O)c1ccc(NC(=O)C2CCCN(c3ncnc4onc(C)c34)C2)cc1 (stereo unspecified) | x | x | x | 0% | x | x
CCCCCCN1CC(O)=C(c2nc3ccccc3[nH]2)C1=N | 12% | u | 22% | -17% | x | 20%
CNc1ccc(/C=C(\CCC(=O)O)c2nc3ccccc3s2)cc1[N+](=O)[O-] | 10% | u | -7% | -16% | 2% | 0%
CCOc1ccccc1CNC(=O)c1ccc(Cn2c(SCc3ccccc3)nc3cccnc32)cc1 | x | x | x | 2.7µM* | -6% | x
CCC1=C2CC[C@H]3C(=O)N(CC(=O)OC)C(=O)[C@H]3[C@H]2[C@@]2(C)C(=NCCc3c[nH]c4ccccc34)OC(=O)N2C1=O | x | x | x | x | 3% | x
CC(=O)c1cccc(NC(=S)NC(=O)c2ccccc2)c1 | u | u | u | 7.6µM* | u | 2.2µM*
Cc1ccc(C(=O)Nc2ccc(O)cc2C(=O)O)cc1C | 8% | 0% | 2% | 3.4µM* | -13% | -32%
CN1CCN(C(=O)COCc2cc(-c3ccc4c(c3)OCO4)on2)CC1 | 9% | u | 2% | -18% | x | 14%
CC(C)N(C(C)C)S(=O)(=O)c1ccc(N2CCc3ccccc3C2)nc1 | u | u | u | 13µM* | x | 4µM*
Cc1cccc(-c2nnc(NC(=O)c3ccco3)s2)c1 | 21µM* | u | 2.8µM* | 11µM* | x | 3.2µM*
COc1ccc(C(=O)CC(=O)C(=O)Nc2cc(C)ccc2C)cc1 | -7% | -20% | 1% | u | x | 2%
CC1CCc2c(nc3sc4c(c3c2N)CCCC4)C1 (stereo unspecified) | 2% | u | u | 4.8µM* | u | u
Cn1c(=O)c2[nH]c(CSCc3ccccc3)nc2n(C)c1=O | x | x | x | x | -11%[9.22 µM] | x
O=C1CC(c2ccccc2)Cc2[nH]c(=O)c(-c3nc(-c4ccc(Cl)c(Cl)c4)cs3)cc21 (stereo unspecified) | x | x | x | -6% | 5% | x
O=C(c1ccncc1)N1CCC2(CCCN(Cc3nccs3)C2)CC1 | x | x | x | x | -9% | x
CCN(CC(=O)Nc1ccc(NC(C)=O)cc1)C(=O)CCCOc1ccc(C(C)(C)C)cc1 | u | u | 0% | 15µM* | x | 0%
O=[N+]([O-])c1ccc(CSc2nc3ccccc3[nH]2)cc1 | u | u | 4µM* | 6µM* | 16µM* | 2.2µM*
Cc1ccccc1C(=O)Nc1cccc(C(=O)Nc2ccccc2C(=O)O)c1 | -3% | -18% | -1% | 27µM* | x | -3%
Cc1c(Cl)cccc1NC(=O)c1cnc2sc(N3CCOCC3)nn2c1=O | x | x | x | -5% | x | x
SMILES | ELG1 genotox | ELG1 repair inh | NPC1 promoter act | FLuc modulator | SMN2 splice enh | Rab9 promoter act
COc1ccccc1NC(=O)CSc1nc2sc(C)c(C)c2c(=O)n1C | -14% | 15µM* | -3% | 1% | x | -15%
O=C(NCc1ccccn1)c1cc(-c2ccccc2)nc2ccccc12 | -2% | u | -2% | 17µM* | -5% | 1%
Cc1cccc(NC(=S)NNC(=O)c2sccc2C)c1 | u | u | 1% | 15µM* | -13% | u
Cc1cc(C(=O)Cn2nc(C(=O)O)c3ccccc3c2=O)c(C)n1-c1ccc(F)cc1 | u | u | 21% | 2.7µM* | u | 20%
Cc1ccc2onc(CNC(=O)N3CCN(c4cccc(C)c4C)CC3)c2c1 | x | x | x | -11% | x | x
COc1ccc(C(C(=O)NCC2CCCO2)N(Cc2ccco2)C(=O)c2snc(C(N)=O)c2N)cc1OC (stereo unspecified) | -14% | -28% | -1% | -1% | x | 4%
CCCOc1ccc(OC(=O)c2cn(-c3ccc(OC)cc3)c(=O)c3ccccc23)cc1 | x | x | x | -2% | x | x
CCc1cccc(NC(=O)C(Cc2ccccc2)NS(=O)(=O)c2ccc3c(c2)oc(=O)n3C)c1 (stereo unspecified) | x | x | x | 0% | -14% | x
COc1cc(/C=N/n2cnnc2)ccc1OCc1ccc(C)cc1 | 23µM* | u | 5% | u | 21% | 12%
Cc1cn2c(=O)c(S(=O)(=O)NCCc3ccccc3)c(C)nc2s1 | x | x | x | 0% | x | x
CC1CCN(C(=O)c2ccc(NC(=O)c3ccccc3)cc2)CC1 | 9% | 6% | 1% | -20% | x | 26%
Cc1cccc(NC(=O)CSc2nnc(-c3ccccc3C)o2)c1 | u | u | u | 0% | 13µM* | 4µM*
Cc1csc(NC(=O)CCC(=O)N(CC(=O)NC2CCCC2)Cc2ccccc2)n1 | -6% | -1% | -4% | 2% | x | -6%
COc1ccc(OC)c(C2C(C(=O)Nc3ccccc3OC)=C(C)Nc3c(C(=O)Nc4ccc(F)cc4)cnn32)c1 (stereo unspecified) | x | x | x | 2% | x | x
